± gives the standard deviation.
These sequences were tested on EfPiwi piRISC loaded with piRNA #1 (26 nt) (assay: pre-steady-state target cleavage rate (min^-1); auxiliary factor: 500 nM Ephydatia muelleri Gtsf1; guide: piRNA #1 5'p-UGAGGUAGUAGGUUGUAUAGUAUCCA; MIWI and MILI are mouse PIWI proteins and EfPiwi is from a freshwater sponge; tags in brackets are library labels; higher = faster piRNA-guided slicing of the target).
Method in brief: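 Cleave-'n-Seq: 1 nM active affinity-purified piRISC with one synthetic guide and 0.1 nM transcribed, DNA-blocked target RNA library were mixed, with or without 500 nM GTSF1 partner protein, in HEPES–potassium acetate buffer at 33 °C for 0–8 or 0–960 min. Uncleaved targets were sequenced and normalised to depth and to weakly complementary targets, three trials were pooled, and k3 was capped at 0.0001 min^-1. The pre-steady-state cleavage rate was fitted […].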

| Sequence | pre-steady-state target cleavage rate |
| --- | --- |
| GGAGUGGAUACUAUACAACCUACUAGCUGA | 0.00461 ± 0.0027 |
| GGAGAGGAAACUAUACAACCAACUACCUCA | 0.00523 ± 0.0026 |
| GGAGACCUAACUAUACAAGCCUACUACCUCA | 0.00432 ± 0.0033 |
| GGAGUGGAUACUAUACUACCUACAACCUCA | 0.00209 ± 0.0019 |
| GGAGACGAUACUAUACAACCUACUUGGUCA | 0.00312 ± 0.0021 |
| GGAGACGAUACUAUACAACCUAGAUCCUCA | 0.00272 ± 0.0017 |
| GGAGACGAUACUAUACAACCUACUAUCUCA | 0.00856 ± 0.0034 |
| GGAGACGAUACUAUACAACCUUCUACCACA | 0.00454 ± 0.0022 |
| GGAGACGAUACUAUACAACCCUACUACCUCA | 0.00604 ± 0.0029 |
| GGAGUGGUUACUAAACAACCUACUACCUCA | 0.00439 ± 0.0033 |
| GGAGACCAGACUAUACAACCUACUACCUCA | 0.00856 ± 0.0055 |
| GGAGACCUAACUAUACAACCUAGUACGUCA | 0.00403 ± 0.0029 |
| GGAGACCUAUGAUAUGUACCAACUACCACA | < 0.0001 |
| GGAGUGGAUACUAUACAACCUUCUUCCUCA | 0.00355 ± 0.0026 |
| GGAGACCUAUGAUAUGAUCCUAGUACCUCA | < 0.0001 |
| GGAGAGGAUACUAUACGAACCUACUACCUCA | 0.0069 ± 0.0052 |
| GGAGACCAUACUAUACACCUACUACCUCA | 0.00694 ± 0.0042 |
| GGAGAGGAUACUAUACAACCUACUUGGUCA | 0.00425 ± 0.0034 |
| GGAGACCAAACAAUACAACCUACUACCUCA | 0.00594 ± 0.0054 |
| GGAGAGGAUACUAUACAACCUACUACCACA | 0.00641 ± 0.0021 |

| Sequence | pre-steady-state target cleavage rate |
| --- | --- |
| GGAGACCAUACAUACAACCUACUACCUCA | 0.0126 ± 0.0066 |
| GGAGUGGAUACUAUACAACCUACUAGGAGA [g6:g26:cont:t1A] | 0.00291 ± 0.0023 |
| GGAGACCUAACUAUACACCUACUACCUCA | 0.00586 ± 0.0042 |
| GGAGUGGCUACUAUACAACCUACUACCUCA | 0.0198 ± 0.0079 |
| GGAGAGGAUACUUUACAACCUACUUCCUCA | 0.00239 ± 0.0024 |
| GGAGAGGAUACUAUACAACCUACUACGCUCA | 0.00523 ± 0.0019 |
| GGAGACGAUACUAUAGAACCUAGUACCUCA | 0.0018 ± 0.0015 |
| GGAGAGGAUACUAUACAACGUACUUCCUCA | 0.00375 ± 0.0013 |
| GGAGAGGAUACUAUACAACCUACUACCUCU [g2:g25:cont:t1U] | 1.56 ± 0.47 |
| GGAGACCUAUGAUAUCAACCAAGUACCUCA | < 0.0001 |
| GGAGAGGAUACUAUACAGACCUACUACCUCA | 0.00626 ± 0.0046 |
| GGAGUGGAUACUAUAGAACCUACUACGUCA | 0.00205 ± 0.0016 |
| GGAGACCUAACUAUACAACCUACUACCCCA | 0.00474 ± 0.0039 |
| GGAGACCUAAGUAUACAACCUACUACCUCA | 0.00697 ± 0.0037 |
| GGAGACCUUACAAUACAUCCUACUACCUCA | 0.00553 ± 0.004 |
| GGAGACCUUACUAUACAAUCUACUACCUCA | 0.00599 ± 0.0041 |
| GGAGACCAUACUAUACAACACUACUACCUCA | 0.00469 ± 0.0037 |
| GGAGACCAUACUAUACGAACCUACUACCUCA | 0.0108 ± 0.0042 |
| GGAGUGGAUACUAUACAACCUAGUACCACA | 0.0035 ± 0.0016 |
| GGAGACGAUACUAUACAAGCCUACUACCUCA | 0.00444 ± 0.0036 |

From the supplement of paper PMC10338343
